Measured values from PubChem BioAssay AID449762 (Southern Research Specialized Biocontainment Screening …, 2010).
About 1,900 (0.58%) of roughly 330,000 compounds were called active. Roughly 4% stayed inconclusive and do not appear here. Not all results are given here. Results with a measured potency or affinity are listed apart. A number with no mark means an inactive call. Cut-off read from the data, not from the text of the source: inconclusive = inhibition above about 70% without an active follow-up result; inactive = below that.

Assay: M. tuberculosis growth inhibition, HTS (AID 449762);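 note: bacterial growth assessed after seven days of incubation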
Conditions: M. tuberculosis H37Rv growth inhibition, 7H9 media; at 25 µM; active compounds read high

SMILES	inhibition [%]
CC1CN(c2ccc(Cl)nn2)CC(C)O1 (configuration not stated)	7.67
COc1ccc(C(CCN(Cc2ccc(OC)c(OC)c2)C(C)=O)c2ccccc2)cc1 (configuration not stated)	-0.43
COc1ccc(C(CCN(Cc2ccc(OC)c(OC)c2)C(C)=O)C(C)C)cc1 (configuration not stated)	2.76
CCC1CN(C(=O)N2CCC(C(=O)Nc3ccccc3OC)CC2)c2ccccc2O1 (configuration not stated)	10.6
O=S(=O)(c1ccc2ccccc2c1)N1CCN(S(=O)(=O)N2CCCCC2)CC1	0.71
COc1ccc(C2=NOC(C(=O)N3CCN(C(=O)c4ccco4)CC3)C2)cc1OC (configuration not stated)	2.5
O=C(c1ccco1)N1CCN(C(=O)C2CC(c3ccc(F)cc3)=NO2)CC1 (configuration not stated)	10.6
Cn1c(CSc2nc3ccccc3s2)nnc1SCC(=O)NCCN1CCOCC1	1.49
CCCCn1nc(C(=O)Oc2ccc3c(C)cc(=O)oc3c2)c2ccccc2c1=O	64.9
CCn1c(SCC(=O)NC2CCCCC2)nc2ccccc2c1=O	-17.1
CCOC(=O)CSc1nc2ccccc2c(=O)n1CC	-0.95
O=C(Nc1ccn([C@H]2CC[C@@H](CO)O2)c(=O)n1)c1ccccc1	-7.83
O=C(COC(=O)/C=C/c1cccc(Br)c1)NC1CCCCC1	1.15
CCC(C(=O)n1cccc1C#N)c1ccccc1C (configuration not stated)	-5.42
CCOC(=O)c1nn(-c2ccc(C)cc2)cc1O	25.8
CCOC(=O)c1nn(-c2ccc(Cl)cc2)cc1O	47.5
O=C(Oc1ccc(Br)cc1C(=O)/C=C/c1ccccc1F)c1ccco1	0.45
O=C(/C=C/Nc1ccc(Br)cc1F)c1ccco1	4.98
CS(=O)(=O)c1ccc(C(=O)OCC(=O)N2CCCc3ccccc32)cc1	-0.56
CCNS(=O)(=O)c1ccc(C(=O)OCC(=O)N2CCCc3ccccc32)cc1	5.95
O=C1C=C(NCc2ccco2)C2(CCCCC2)O1	-1.04
CCNc1nc(NC(C)C)nc(ON=C(C)C)n1	-5.67
Cc1cc(C(=O)N=Nc2c(O)n(C)c3ccccc23)c(C)o1	5.51
COc1ccc(C(C)=O)cc1COC(=O)c1cc(C)nc2ccccc12	11.9

SMILES	inhibition [%]
COc1ccc(C(C)=O)cc1COC(=O)c1cc2ccccc2cc1O	-1.43
C=CCn1c(C)c(/C=C/c2cc[n+](C)cc2)c2ccccc21	0.73
Cc1ccc2[nH]cc(/C=C/c3cc[n+](C)cc3)c2c1	-0.27
Cc1c(C)n2c(SCC(=O)Nc3cccc4ccccc34)nnc2[nH]c1=O	5.62
C/C(=N\OC(=O)c1c(-c2c(F)cccc2Cl)noc1C)c1nccs1	3.84
Cc1onc(-c2c(Cl)cccc2Cl)c1C(=O)O/N=C(\C#N)c1c(Cl)cccc1Cl	-0.37
CCOC(=O)[C@H]1[C@H]2COc3ccc(Br)cc3[C@@H]2N2C(=O)N(c3ccccc3)C(=O)[C@@]12C	6.24
CCOc1ccc(CNC(=O)C2CCCN(S(=O)(=O)N3CC(C)CC(C)C3)C2)cc1OC (configuration not stated)	-1.45
COC(OC)c1ccnc(-c2ccc(OC(=O)c3ccccc3)cc2)n1	57
COC(OC)c1ccnc(-c2ccc(OC(C)=O)cc2)n1	0.19
CCC[N+](CC#Cc1ccccc1)(CCC)CC(=O)OC	0.57
Cc1occc1-c1nnc(SCC(=O)NC2CC2)n1C(C)C	6.3
CCOCCn1c(=O)c2c(nc3n2CCCN3Cc2ccccc2)n(C)c1=O	4.47
CCCC(O)(c1ccc(CC)cc1)C(CN1CCOCC1)c1ccccc1 (configuration not stated)	9.99
CCOC(=O)N1CCC(n2c(SCC(=O)c3ccccc3)nc3ccsc3c2=O)CC1	-5.37
CCOC(=O)CSc1nc2ccsc2c(=O)n1C1CCN(C(=O)OCC)CC1	39.3
COc1ccc(/C=N/NC(=O)c2cccc(C(=O)N/N=C/c3ccc(OC)cc3)n2)cc1	-1.47
O=C(CN1C(=O)COc2ccccc2C1=O)c1ccc2c(c1)OCCO2	4.6
O=C(OC(C(=O)c1c[nH]c2ccccc12)c1ccccc1)c1cnccn1 (configuration not stated)	1.97
Nc1nnnn1/N=C/C=C/c1ccccc1	-3.78
Nc1nnnn1/N=C/c1ccccc1	-0.26
CCOC(=O)N1CCC(N2C(=O)c3ccc(C(=O)Nc4ccc(F)cc4F)cc3C2=O)CC1	-5.69
CCOC(=O)N1CCN(S(=O)(=O)c2ccc(C(=O)N(CCN(C)C)c3nc4c(C)cccc4s3)cc2)CC1	-14.4
